Inconclusive results are not listed. A number with no mark means an inactive call. Activity calls are given as the source filed them. Calls follow the shape of the dose curve; as a rule, active = well fitted inhibition curve with a large enough effect; inconclusive = small, poorly fitted or top-dose-only effect; inactive = flat fitted curve, though single readings scatter.
Molecular target: Dual specificity tyrosine-phosphorylation-regulated kinase 1A (Homo sapiens) (UniProt Q13627)
Test: Confirmation Assay for Inhibitors of Dyrk1a (Kinase-Glo Assay): KU probe
Conditions: Kinase-Glo ATP luminescence; series mostly up to 76.9 µM; activity, negative = inhibition: at the top concentration
Excerpt: NIH Molecular Libraries Probe Production Centers Network [MLPCN] NIH Chemical Genomics Center [NCGC] MLSCN Grant: 1R03MH084827-01 PI Name: Tom Misteli NCGC Assay Overview: The CMGC group of protein kinases which includes CDK-like kinases (Clk) and Dyks are essential kinases found in all eukaryotes. Clks have been implicated to play a role in the regulation of alternative splicing; while Dyrks, in particular over expression of Dyrk1A, has been linked to diseases as Down syndrome (DS; OMIM 190685) and Alzheimer disease (AD; OMIM 104300). Among the members of the CMGC group, the Clks and the Dyrks are very closely related therefore to determine validity and selectivity of an active compound observed in the CLK4 qHTS screen (AID:1770), a bioluminescent counter-screen against Dyrk1A was developed. In addition, potent and selective compounds against Dyrk1A were identified to further assess the role of this enzyme in DS and AD. Dyrk1A (Invitrogen, cat # PV3785) was assayed using ATP and DYRKtide (AnaSpec, cat# 62698) as substrates. Promega Kinase-Glo (cat# V6712) technology was used to detect the residual ATP following kinetic reaction. The Kinase-Glo Plus contains Ultra-Glo [5] luciferase and D-luciferin which generates a bioluminescence signal from the remaining ATP. No enzyme and harmine (Sigma, cat # 286044-1G), a compound shown to inhibit Dyrks were used as a positive control; while DMSO treatment was used as a negative control.
NCGC Assay Protocol Summary: Two uL/well of substrate solution (8uM Dyrktide, 2uM ATP, 25mM Tris-HCl pH 7.5, 10mM MgCl2 , 0.5mM EGTA, 5mM cystein, 0.01% Triton X-100 final concentration) was dispensed into 1536-well assay plates (Greiner, solid white, medium-binding plates) with Aurora Discovery BioRAPTR Flying Reagent Dispenser (FRD, Beckton-Dickenson). Compound solution (23 nL) was transferred to the assay plate using Kalypsys pin tool equipped with a 1536-pin tool. One uL/well enzyme solution (5nM Dyrk1A, 25mM Tris-HCl pH7.5, 10mM MgCl2, 0.5mM EGTA, 5mM cystein, 0.01% Triton X-100 final concentration) was then added using FRD yielding a total kinase reaction volume of 3uL/well. After 2 hours of room temperature incubation, 3uL Kinase-Glo detection reagent was added for a final assay volume of 6uL/well. The plates were spun for 30 seconds (1000 rpm) and incubated at ambient temperature for 2 minutes followed by a luminescence read using Perkin Elmer ViewLux plate reader at 3 seconds exposure time and 2x binning.

Row | SMILES | activity, negative = inhibition [%] | Potency
1 | COc1ccc(-c2nccc(NCc3ccccc3)n2)cc1 | -16.7 | –
2 | CC(=O)c1ccc(-c2ccc3ncnc(NCc4ccc(C)o4)c3c2)o1 | – | 1640 nM (active)
3 | O=c1cnc2cnc(Nc3ccccc3)nc2n1CCc1ccccc1 | – | 292 nM (active)
4 | CCNC(=O)c1ccc(-c2ccc3ncnc(NCC4CCCO4)c3c2)o1 (stereo not given) | – | 2600 nM (active)
5 | COc1ccc(CNc2ccnc(-c3ccc(N(C)C)cc3)n2)cc1 | -1.18 | –
6 | c1cc(-c2ccoc2)nc(-c2ccoc2)n1 | – | 20700 nM (active)
7 | c1coc(-c2ccnc(-c3ccc4c(c3)OCO4)n2)c1 | – | 20700 nM (active)
8 | Clc1ccc(CNc2ncncc2-c2ccc3c(c2)OCO3)cc1 | – | 26000 nM (active)
9 | Clc1ccc(CNc2ccnc(-c3ccc4[nH]ncc4c3)n2)cc1Cl | – | 4630 nM (active)
10 | Cc1csc(CNc2ncnc3ccc(-c4ccc(C(=O)O)o4)cc23)n1 | – | 23200 nM (active)
11 | Clc1ccc(Nc2nccc(-c3ccc4c(c3)OCO4)n2)cc1 | – | 519 nM (active)
12 | Clc1ccc(CNc2ccnc(-c3ccc4c(c3)OCO4)n2)cc1Cl | -10.7 | –
13 | CCN(C)c1ncnc2ccc(-c3ccc4c(c3)OCO4)cc12 | – | 260 nM (active)
14 | Clc1cc(Cl)cc(CNc2ncncc2-c2ccc3c(c2)OCO3)c1 | – | 2600 nM (active)
15 | Clc1ccc(CNc2nccc(-c3ccc4[nH]ncc4c3)n2)cc1Cl | – | 328 nM (active)
16 | c1cc(-c2ccoc2)nc(-c2ccc3c(c2)OCO3)n1 | – | 29200 nM (active)
17 | O=C(O)c1ccc(-c2ccc3ncnc(NCc4nccs4)c3c2)o1 | – | 8230 nM (active)
18 | Clc1ccc(CNc2nccc(-c3ccc4c(c3)OCCO4)n2)cc1Cl | – | 207 nM (active)
19 | c1nc(NCCC2CCCO2)c2cc(-c3ccc4c(c3)OCO4)ccc2n1 (stereo not given) | – | 164 nM (active)
20 | Cc1noc(C)c1-c1nccc(NCc2ccc(Cl)c(Cl)c2)n1 | -4.65 | –

Row | SMILES | activity, negative = inhibition [%] | Potency
21 | Brc1cc(Br)cc(CNc2nccc(-c3ccc4c(c3)OCO4)n2)c1 | – | 73.3 nM (active)
22 | CN(C)c1ccc(-c2ncccn2)cc1 | -3.87 | –
23 | Cc1ccc(CNc2ccnc(-c3c(C)noc3C)n2)cc1 | -9.63 | –
24 | c1cncc(CNc2ccnc(-c3ccc4ccccc4c3)n2)c1 | – | 14600 nM (active)
25 | c1cc(-c2ccc3c(c2)OCO3)nc(Nc2ccc3c(c2)OCO3)n1 | – | 130 nM (active)
26 | CN(C)c1ccc(-c2nccc(NCc3ccccc3)n2)cc1 | -4.92 | –
27 | CN(C)c1ccc(-c2nccc(NCc3ccc(Cl)cc3)n2)cc1 | -1.69 | –
28 | Clc1ccc(CNc2ccnc(-c3ccc4c(c3)OCO4)n2)cc1 | -15.5 | –
29 | c1cncc(CNc2ccnc(-c3cccc4ccccc34)n2)c1 | – | 41200 nM (active)
30 | c1nc(NCC2CCCCO2)c2cc(-c3ccc4c(c3)OCO4)ccc2n1 (stereo not given) | – | 65.4 nM (active)
31 | COc1ccc(CNc2ccnc(-c3c(C)noc3C)n2)cc1 | -1.66 | –
32 | FC(F)(F)c1cccc(Nc2nccc(-c3ccc4c(c3)OCO4)n2)c1 | – | 65.4 nM (active)
33 | Cc1noc(C)c1-c1nccc(NCc2ccc(Cl)cc2)n1 | -5.84 | –
34 | O=C(O)c1ccc(-c2ccc3ncnc(N4CCOCC4)c3c2)o1 | – | 26000 nM (active)
35 | c1cncc(CNc2ccnc(-c3ccc4cn[nH]c4c3)n2)c1 | – | 2070 nM (active)
36 | COc1ccc(-c2ccnc(NCc3ccc(Cl)c(Cl)c3)n2)cc1 | – | 733 nM (active)
37 | FC(F)(F)c1cc(Br)cc(Nc2nccc(-c3ccc4c(c3)OCO4)n2)c1 | – | 519 nM (active)
38 | Clc1ccc(CNc2ncncc2-c2ccc3c(c2)OCO3)cc1Cl | – | 4120 nM (active)
39 | CCCN(C)c1ncnc2ccc(-c3ccc4c(c3)OCO4)cc12 | – | 260 nM (active)
40 | c1nc(NCCc2cnc[nH]2)c2cc(-c3ccc4c(c3)OCO4)ccc2n1 | – | 328 nM (active)
